In PubChem BioAssay (Tox21):
Values joined by “and” are separate entries in the source; they are usually repeats but may differ in a detail not shown here. Equal entries are not always repeated. Inconclusive results are not listed. Active and inactive are the calls of the source. Calls come from the whole dose curve; as a rule, active = well fitted inhibition curve with a large enough effect in the repeat runs; inconclusive = weak or mixed curves; inactive = no such curve, though single readings can be large or run the other way.

Target: Cytochrome P450 2C19 (Homo sapiens) (UniProt P33261)
Experiment: Cytochrome P450 Family 2 Subfamily C Member 19 (CYP2C19) small molecule antagonists: luciferase reporter qHTS assay (AID 1671197); note: nearly all actives have a fitted effect of over 65% in size
Conditions: P450-Glo CYP2C19 enzyme, luciferin luminescence, 1 h; series mostly up to 115 µM
Summary of the method: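 Inhibition of CYP2C19 was scored from loss of luminescence in a P450-Glo proluciferin substrate assay, NADPH-started and run 1 h at 37C, with ketoconazole as positive control.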
Potency is the fitted concentration of half-maximal effect.

Cytochrome P450 2C19 (Homo sapiens), sequence (P33261 whole entry, looked up): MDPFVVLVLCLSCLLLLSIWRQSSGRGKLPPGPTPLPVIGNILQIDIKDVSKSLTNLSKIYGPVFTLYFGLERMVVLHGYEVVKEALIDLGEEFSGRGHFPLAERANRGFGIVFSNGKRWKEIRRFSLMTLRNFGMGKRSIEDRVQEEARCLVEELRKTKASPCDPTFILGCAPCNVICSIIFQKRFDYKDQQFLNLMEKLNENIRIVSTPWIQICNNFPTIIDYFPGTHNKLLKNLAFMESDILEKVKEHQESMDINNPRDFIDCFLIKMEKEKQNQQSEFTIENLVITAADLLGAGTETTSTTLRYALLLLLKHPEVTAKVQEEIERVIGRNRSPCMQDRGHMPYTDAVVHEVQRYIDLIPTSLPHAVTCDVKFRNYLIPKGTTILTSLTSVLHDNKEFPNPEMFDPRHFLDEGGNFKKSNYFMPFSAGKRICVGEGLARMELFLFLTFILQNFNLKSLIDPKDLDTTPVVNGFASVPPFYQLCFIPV

| Structure (SMILES) | Potency |
| --- | --- |
| C=C(Cl)Cl | 75.6 µM (active) |
| CCOC(=O)c1cn2nc(OP(=S)(OCC)OCC)cc2nc1C | 2.52 µM (active) |
| O=C(O)c1ccc(=O)[nH]c1 | inactive |
| O=C(O)C(Cl)(Cl)Br | inactive |
| Cc1nc2ccccc2c(=O)n1-c1ccccc1Cl | 2.77 µM (active) |
| CC(Oc1cc(Cl)c(Cl)cc1Cl)C(=O)O (stereo unspecified) | inactive |
| N#CC(C#N)=C(C#N)C#N | 58.9 µM (active) |
| COc1cc(CC(C)N)c(OC)cc1Br (stereo unspecified) | inactive |
| O=C(CCl)CCl | inactive |
| CCCCC(CC)COC(=O)c1c(Br)c(Br)c(Br)c(Br)c1C(=O)OCC(CC)CCCC (stereo unspecified) | inactive |
| O=P(OCC(Br)CBr)(OCC(Br)CBr)OCC(Br)CBr (stereo unspecified) | 3.6 µM (active) and 4.25 µM (active) |
| N#CC(C#N)=Cc1ccc(O)c(O)c1 | inactive |
| COc1ccc2c(c1OC)C(=O)O[C@H]2[C@@H]1c2cc3c(cc2CCN1C)OCO3 | 3.89 µM (active) |
| CC(C)(C)N(NC(=O)c1ccc(Cl)cc1)C(=O)c1ccccc1 | 4.45 µM (active) |
| NCCc1cc(O)c(O)cc1O | 9.77 µM (active) |
| C[Si](Cn1cncn1)(c1ccc(F)cc1)c1ccc(F)cc1 | 58.3 nM (active) and 39.9 nM (active) |
| COc1cc(C[C@@H](C)N)c(OC)cc1Br | inactive |
| C[C@H]1[C@@H]2Cc3ccc(O)cc3[C@@]1(C)CCN2C | 53.8 µM (active) |
| CNC(=O)Oc1cccc(N=CN(C)C)c1 | 79.6 µM (active) |
| CCOC(C(=O)OCCN(C)C)(c1ccccc1)c1ccccc1 | 8.71 µM (active) |
| CCCCCCCCCCCC[N+](C)(C)CCOc1ccccc1 | 56.4 µM (active) |
